# Compound activity deposited in PubChem BioAssay by National Center for Advancing Translational Sciences (NCATS).
# Shown are actives, neighbours in structure and some others; about 0.9% of the full set was active somewhere.
# RXFP1 agonist: qHTS Assay for Agonists of the Relaxin Receptor RXFP1 | HEK293T-RXFP1 cAMP TR-FRET, 30 min; response scale: percent of porcine relaxin response, buffer zero | Potency, µM (titrated, usually from 57.5 µM), for the others: top-dose activation, most hits filed as activators | 0.3% of 370,000 active; active = well fitted activation curve with a large enough effect; inconclusive = small, poorly fitted or top-dose-only effect; note: potency is the fitted concentration of half-maximal effect; % is set by controls: 0 for no effect and ±100 for the full control effect; nearly all actives have a fitted effect of over 60% in size
#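 cAMP rise read by TR-FRET after 30 min, 37C compound exposure (up to 58 uM) in RXFP1-transfected HEK293 cells with Ro 20174 present. EC50 from Hill-equation fits, with 29 nM porcine relaxin as 100% and buffer as basal.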
# gsp ag: qHTS for Agonist of gsp, the Etiologic Mutation Responsible for Fibrous Dysplasia/McCune-Albright Syndrome: qHTS; AID 624287, 2012; gsp mutant cells, cAMP HTRF, 30 min; Potency, µM (series often up to 76.9 µM), without a hit: top-dose activation (cAMP increase), actives largely listed as activators; 0.13% of 340,000 active; active = well fitted activation curve with a large enough effect; inconclusive = small, poorly fitted or top-dose-only effect, or another doubt; inactive = no such curve, though single readings can be large or run the other way; cell line not stated here;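 note: phosphodiesterase inhibitor Ro 20-1724 added with compounds to block cAMP breakdown; potency is the fitted concentration of half-maximal effect; nearly all actives have a fitted effect of over 60% in size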
#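 Cells in DMEM/10% FBS with G418 were pretreated with compounds in DMSO plus […] (300 uM stock) for 30 min at 37C. cAMP was measured by HTRF (cAMP-d2 plus anti-cAMP antibody-K) after 30 min at room temperature.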
# RXFP1 antagonist: qHTS Assay for Antagonists of the Relaxin Receptor RXFP1 | Relaxin receptor 1 (Homo sapiens), Q9HBX9 | HEK293-RXFP1, relaxin-stimulated cAMP HTRF, 30 min; hits give low values | activity change, negative = inhibition, % at 57.5 µM | 0.59% of 350,000 active | AID 1259400, 2018;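 active = activity change of -60% or lower, but not beyond a set lower limit; inconclusive = change between -60% and -40%, or beyond the set limit; inactive = change above -40%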; note: % is set by controls: 0 for no effect and ±100 for the full control effect
# gsp antagonist: qHTS for Antagonists of gsp, the Etiologic Mutation Responsible for Fibrous Dysplasia/McCune-Albright Syndrome: qHTS | gsp-mutant cells, cAMP HTRF, 30 min | Potency, µM (doses to about 76.9 µM), for the others: at the highest dose activity change, negative = inhibition, most hits filed as inhibitors | 0.4% of 340,000 active | AID 624288, 2012; calls by dose curve; cell line not stated here;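 note: intracellular cAMP measured with PDE inhibitor Ro 20-1724 present during compound exposure; potency is the fitted concentration of half-maximal effect; % is set by controls: 0 for no effect and ±100 for the full control effect; nearly all actives have a fitted effect of over 65% in size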
#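 Cells in G418 medium, seeded 16-24 h, 37C; buffer exchange to DPBS + 1 mM CaCl2, 0.5 mM MgCl2, 0.05% BSA; cpds in DMSO + […] (300 uM stock), 30 min 37C; HTRF cAMP detection.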
# The depositor's hits bear a star; ? = inconclusive; . = no result shown; [ ] = dose if it differs, or a comment.
SMILES,RXFP1 agonist,gsp ag,RXFP1 antagonist,gsp antagonist
COc1ccccc1CNC(=O)CCc1c(C)nn(-c2ccc(N3CCCC3)nn2)c1C,1%,.,8,.
O=C(COC(=O)CCc1nc2ccccc2s1)NC(=O)NCc1ccco1,0%,1%[15.4 µM],-9,11µM*
O=C1C(Cl)=C(NCCCO)C(=O)c2ccccc21,0%,-25%,8,-24%
CCc1nc(N2CCN(C(=S)NCCCOC)CC2)c2c3c(sc2n1)CCCC3,3%,-7%,-2,7.1µM*
COc1ccc(OC)c(-c2csc(NC(=O)C3COc4ccccc4O3)n2)c1 (stereo unspecified),-1%,-14%,2,-14%
Cc1cc(C)c2c(n1)nn1c(C)c(CCC(=O)NCc3ccccc3Cl)c(C)nc21,?,.,0,.
COc1ccc(-c2nc(-c3ccccc3)c(-c3ccc(O)cc3)[nH]2)cc1,2%,.,-104*,.
COCCNc1c2c(nc3c(-c4ccccc4)c(C)nn13)CCCC2,-3%,7%,-28,35µM*
COc1ccc(N=C2O/C(=C/c3sc(=S)n(CC4CCCO4)c3O)N=C2C#N)cc1 (stereo unspecified),-1%,13%,-88*,35µM*
COc1cccc(CN2C(=O)C(C)N(C(=O)c3c(F)cccc3F)c3ccccc32)c1 (stereo unspecified),3%,-19%,-3,35µM*
Cc1cccc(OCC(=O)Nc2c(C)ccc3nsnc23)c1C,?,.,17,.
CCOCCOC(=O)/C=C/c1ccc(OC)cc1,.,.,32,.
O=C(CSc1ccc2nnc(-c3ccc(F)cc3)n2n1)N1CCOCC1,.,20µM*,.,5%
COC(=O)c1ccc(N2NC(=O)/C(=C/c3cc(OC)c(OC)c(OC)c3)C2=O)cc1,0%,?,-16,13µM*
Cc1ccc(C)c(CSc2cn(CC(=O)N3CCCC3)c3ccccc23)c1,18%,.,-74*,.
Cc1ccn2c(c1)nc(=O)c1cc(S(=O)(=O)N3CCOCC3)ccc12,6%,?,-30,6%
CCn1c(=O)cc(SCC(=O)NCCCN2CCN(c3ccc(F)cc3)CC2)c2ccccc21,11%,22µM*,38,-6%
CC1(C)CC(=O)C2=C(C1)N1C(=C(C#N)C2c2ccc(Cl)cc2)N=C(N)c2ccccc21 (stereo unspecified),1%,-1%,?,35µM*
COc1ccc(-c2csc(NC(=O)CN3C(=O)CCC3=O)n2)cc1,1%,6%,-4,-3%
COc1ccc(/C=N\NC(=O)c2ccccc2Cl)cc1COc1c(F)c(F)c(F)c(F)c1F,0%,18%[15.4 µM],-13,-15%
Cc1ccc(C)c(N(C)C(=O)c2ccc3c(=O)n4c(nc3c2)CCCCC4)c1,-3%,-2%,-102*,-6%
O=C(/C=C\c1ccc2c(c1)OCO2)NC1CC(=O)N(c2cccc(F)c2)C1 (stereo unspecified),2%,.,-9,.
COc1ccc2c(c1)CC(NC(=O)Nc1c(C)cc(C)cc1C)CO2 (stereo unspecified),2%,.,-1,.
Cc1ccc(N(C)C(=O)c2ccc3c(Cl)c4c(nc3c2)CCC4)cc1C,1%,2%,-89*,?
CCOC(=O)c1c(NC(=S)Nc2ccc(Cl)cc2)sc(C)c1C,2%,-7%,-1,-10%
NC(=O)c1ccccc1C[C@H](C(=O)O)N1C(=O)c2ccc(C(=O)O)cc2C1=O,1%,.,.,.
CCOc1cc(N2CCOCC2)c(OCC)cc1NC(=O)c1c(C)noc1C,1%,-11%,-14,35µM*
CCCCCCn1c(=O)c2c(ncn2C)n(C)c1=O,.,.,-12,.
CCOC(=O)c1ccc(N2C(=O)c3n[nH]c(C)c3C2c2ccc(OCC)cc2)cc1 (stereo unspecified),4%,.,.,.
